According to PubChem BioAssay (NCATS):
Results filed as inconclusive are left out. This is one part of the list. Active and inactive are the calls of the source. Unless noted, the call rests on the fitted dose curve; in most records, active means well fitted curve in the direction sought with a large enough effect; inconclusive means small, poorly fitted or top-dose-only effect, or another doubt; inactive means no such curve, though single readings can be large; an effect the other way counts as inactive or inconclusive.

How the values were obtained:
[1] = qHTS for differential inhibitors of proliferation of Plasmodium falciparum line D10 (AID 1877);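 further: parasites grown with compound for 72 h before DNA staining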; further: potency means the concentration at half of the fitted maximal effect
[2] = qHTS for differential inhibitors of proliferation of Plasmodium falciparum line Dd2 (AID 1882); conditions: Potency: Plasmodium falciparum Dd2 proliferation inhibition; further: nearly all actives have a fitted effect of over 65% in size; further: potency means the concentration at half of the fitted maximal effect
Outline: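 Dd2-infected erythrocytes (0.3% parasitemia, 2.5% hematocrit final) incubated with compound 72 h at 37 C, 5% CO2; lysed with saponin/Triton buffer containing SYBR Green I, incubated overnight in the dark, then read by fluorescence (485/535 nm). Normalized to 0.29 uM artemisinin and DMSO.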

[3] = qHTS for differential inhibitors of proliferation of Plasmodium falciparum line W2 (AID 1883); conditions: Potency: Plasmodium falciparum W2 proliferation inhibition;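 further: parasites grown with compound for 72 h before lysis and staining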; further: potency means the concentration at half of the fitted maximal effect
[4] = qHTS for differential inhibitors of proliferation of Plasmodium falciparum line HB3 (AID 1886); conditions: Potency: Plasmodium falciparum HB3 proliferation inhibition;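 further: parasites grown with compound for 72 h before SYBR Green readout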; further: potency means the concentration at half of the fitted maximal effect
[5] = biological target: Ferritin light chain (Equus caballus) (UniProt P02791); experiment: qHTS Validation Assay for Identification of Novel General Anesthetics (AID 2323); further: series mostly up to about 77 µM
Ferritin light chain (Equus caballus), sequence (P02791 2-175 limits assumed): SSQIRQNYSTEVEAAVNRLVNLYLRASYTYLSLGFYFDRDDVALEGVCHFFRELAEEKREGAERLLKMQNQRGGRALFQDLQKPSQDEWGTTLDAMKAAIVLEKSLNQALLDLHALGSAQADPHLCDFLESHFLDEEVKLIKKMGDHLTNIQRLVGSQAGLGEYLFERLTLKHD
Outline: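 Apoferritin from horse spleen (10 uM) was mixed with 1-aminoanthracene at 50% saturation in PBS, then compounds were added. After 10 min at room temperature, fluorescence was read (ex 380 nm, em 535 nm) and normalized to free-probe and complex controls.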

[6] = biological target: ATP-dependent DNA helicase Q1 (Homo sapiens) (UniProt P46063); experiment: qHTS Validation Assay for Inhibitors of RecQ-Like Dna Helicase 1 (RECQ1) (AID 2353); further: potency means the concentration at half of the fitted maximal effect
ATP-dependent DNA helicase Q1 (Homo sapiens), sequence (P46063 whole entry, looked up): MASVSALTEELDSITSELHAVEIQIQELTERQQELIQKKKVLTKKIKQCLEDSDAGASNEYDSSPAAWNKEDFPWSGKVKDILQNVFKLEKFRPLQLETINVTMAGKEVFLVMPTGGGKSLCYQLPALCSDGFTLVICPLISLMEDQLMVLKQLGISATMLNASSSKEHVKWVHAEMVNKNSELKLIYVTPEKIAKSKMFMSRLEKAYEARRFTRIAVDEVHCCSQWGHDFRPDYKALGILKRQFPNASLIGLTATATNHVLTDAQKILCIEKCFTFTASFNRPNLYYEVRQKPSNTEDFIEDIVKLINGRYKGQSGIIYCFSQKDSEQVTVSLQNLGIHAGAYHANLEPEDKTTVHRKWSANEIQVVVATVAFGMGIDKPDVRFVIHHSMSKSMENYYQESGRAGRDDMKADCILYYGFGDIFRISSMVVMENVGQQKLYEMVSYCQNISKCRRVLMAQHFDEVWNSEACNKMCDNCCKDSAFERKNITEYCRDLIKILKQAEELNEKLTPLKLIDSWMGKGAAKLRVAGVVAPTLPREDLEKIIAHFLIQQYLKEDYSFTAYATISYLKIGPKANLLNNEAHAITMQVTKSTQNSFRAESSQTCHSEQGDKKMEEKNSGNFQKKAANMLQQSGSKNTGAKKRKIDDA
Outline: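 50 nM RECQ1T1 preincubated 15 min with compound in Tris pH 8.0 buffer with MgCl2, DTT, Tween-20 and 2.5 ug/ml poly(dI-dC); started with 200 nM TAMRA/BHQ-2 forked duplex and 2 mM ATP. Unwinding read as fluorescence (525/598 nm), two reads 2 h apart.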

[7] = biological target: RecQ-like DNA helicase BLM (Homo sapiens) (UniProt P54132); experiment: qHTS Validation Assay for Inhibitors of Bloom's syndrome helicase (BLM) (AID 2364); further: potency means the concentration at half of the fitted maximal effect
RecQ-like DNA helicase BLM (Homo sapiens), sequence (P54132 whole entry, looked up): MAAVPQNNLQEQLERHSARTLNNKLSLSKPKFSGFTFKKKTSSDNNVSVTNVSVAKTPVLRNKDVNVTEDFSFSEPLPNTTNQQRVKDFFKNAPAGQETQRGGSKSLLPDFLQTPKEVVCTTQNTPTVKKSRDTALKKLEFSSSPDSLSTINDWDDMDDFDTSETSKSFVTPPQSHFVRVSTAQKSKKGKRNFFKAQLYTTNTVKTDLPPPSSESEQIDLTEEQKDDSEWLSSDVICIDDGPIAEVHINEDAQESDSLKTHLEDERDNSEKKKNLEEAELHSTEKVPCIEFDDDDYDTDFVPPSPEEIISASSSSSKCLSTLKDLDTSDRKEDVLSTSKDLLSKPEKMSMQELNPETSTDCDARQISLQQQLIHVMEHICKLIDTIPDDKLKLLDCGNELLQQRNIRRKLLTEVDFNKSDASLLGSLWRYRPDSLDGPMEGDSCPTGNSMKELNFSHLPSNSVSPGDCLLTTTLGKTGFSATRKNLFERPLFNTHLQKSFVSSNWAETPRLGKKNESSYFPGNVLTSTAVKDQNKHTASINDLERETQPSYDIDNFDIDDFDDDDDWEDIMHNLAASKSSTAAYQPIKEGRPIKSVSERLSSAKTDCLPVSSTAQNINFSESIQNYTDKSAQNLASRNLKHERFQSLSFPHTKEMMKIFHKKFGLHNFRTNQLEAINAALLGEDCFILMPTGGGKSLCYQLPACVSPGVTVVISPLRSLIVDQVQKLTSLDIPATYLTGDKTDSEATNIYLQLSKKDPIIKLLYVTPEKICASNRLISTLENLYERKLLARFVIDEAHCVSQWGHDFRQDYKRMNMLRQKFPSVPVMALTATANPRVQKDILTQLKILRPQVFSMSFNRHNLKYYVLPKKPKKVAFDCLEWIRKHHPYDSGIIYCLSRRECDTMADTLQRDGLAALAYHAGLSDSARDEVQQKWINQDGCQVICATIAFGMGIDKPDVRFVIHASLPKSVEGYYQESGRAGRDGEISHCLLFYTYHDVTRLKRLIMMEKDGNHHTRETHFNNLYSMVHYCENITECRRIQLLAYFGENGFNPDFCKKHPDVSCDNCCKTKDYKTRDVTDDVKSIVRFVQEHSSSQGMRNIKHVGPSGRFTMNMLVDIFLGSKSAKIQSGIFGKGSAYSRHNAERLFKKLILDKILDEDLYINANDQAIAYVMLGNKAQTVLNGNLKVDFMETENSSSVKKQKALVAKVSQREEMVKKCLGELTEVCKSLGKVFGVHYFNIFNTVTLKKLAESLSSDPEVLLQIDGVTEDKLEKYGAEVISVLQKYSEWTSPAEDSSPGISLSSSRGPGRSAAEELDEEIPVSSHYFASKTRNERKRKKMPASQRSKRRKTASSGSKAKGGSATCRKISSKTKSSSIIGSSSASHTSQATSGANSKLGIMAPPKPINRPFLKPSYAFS
Outline: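 Forked 20-bp duplex substrate (200 nM, TAMRA/BHQ-2) plus 2 mM ATP added after 15 min compound preincubation with 50 nM enzyme, pH 8.0, poly(dI-dC) 2.5 ug/ml. Strand separation followed by fluorescence (525/598 nm) over 2 h, normalized to enzyme-free and DMSO controls.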

[8] = biological target: Endonuclease 4 (Escherichia coli (strain K12)) (UniProt P0A6C1); experiment: Counterscreen for APE1 Inhibitors: qHTS Assay for Inhibitors of Endonuclease IV (AID 2565)
Outline: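 qHTS concentration-response format; LOPAC1280 tested under APE1-screen conditions. 2 nM enzyme, 15 min compound preincubation at RT, then 50 nM TAMRA/BHQ-2 abasic substrate; kinetic fluorescence read, three reads at 60 s intervals.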

[9] = qHTS Assay for Modulators of Human Peripheral Myelin Protein 22 (PMP22) Expression/Activity (AID 1967; active means well fitted curve in the direction sought with a large enough effect in the signal ratio; the % refers to the signal ratio)
Outline: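 Quantitative HTS in a mouse Schwann cell line expressing dual click beetle luciferases: Pmp22 promoter (green) and control EF-alpha promoter (red). After 24h treatment, corrected green/red signal ratio gave %Activity relative to untreated cells.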

Measured: Potency

NCCCCN
not listed: [8] | [9]
inactive: all other assays above

NCCCCN=C(N)N
not listed: [7] | [8] | [9]
inactive: all other assays above

CC(C)Cn1c(=O)n(C)c(=O)c2[nH]cnc21
not listed: [8] | [9]
inactive: all other assays above

CC(N)(Cc1ccc(O)cc1)C(=O)O (configuration not stated)
active: [6] 11.2 µM
not listed: [8] | [9]
inactive: all other assays above

NC(Cc1cccc(-c2ccccc2CP(=O)(O)O)c1)C(=O)O (configuration not stated)
not listed: [8] | [9]
inactive: all other assays above

Cc1ccc([N+](=O)[O-])cc1S(=O)(=O)N(C)C
not listed: [8] | [9]
inactive: all other assays above

COc1cc(C(O)CO)ccc1O (configuration not stated)
not listed: [8] | [9]
inactive: all other assays above

O=C(O)/C=C/c1ccc(O)c(O)c1
not listed: [8] | [9]
inactive: all other assays above

O=C(O)c1cc(=O)cc(C(=O)O)[nH]1
not listed: [7] | [8] | [9]
inactive: all other assays above

CCCCC[C@H](CC(=O)NO)C(=O)N[C@H](C(=O)N1CCC[C@H]1CO)C(C)C
active: [1] 1.58 µM | [2] 3.55 µM | [3] 2.51 µM | [4] 2.82 µM
inactive: [5] | [6] | [7]

CN(C)C(=O)/N=N/C(=O)N(C)C
not listed: [8] | [9]
inactive: all other assays above

NC1CCN(O)C1=O (configuration not stated)
not listed: [9]
inactive: all other assays above

CCCCCC(O)CCCC(=O)O (configuration not stated)
not listed: [8] | [9]
inactive: all other assays above

C=CC[C@H](N)C(=O)O
not listed: [8] | [9]
inactive: all other assays above

Nc1ccc(-c2nc3ccc(-c4nc5ccc(N)cc5[nH]4)cc3[nH]2)cc1
active: [1] 0.708 µM | [2] 1 µM | [3] 0.251 µM | [4] 0.794 µM | [6] 8.91 µM | [7] 22.4 µM
inactive: [5]

NC1C=CC=C(C(=O)O)C1 (configuration not stated)
not listed: [7] | [8] | [9]
inactive: all other assays above

CCN(c1nc(N)c(C(=O)N=C(N)N)nc1Cl)C(C)C
active: [1] 11.2 µM | [3] 7.94 µM | [4] 11.2 µM
inactive: [2] | [6] | [7]

CC1CCN=C(N)S1 (configuration not stated)
inactive: [1] | [2] | [4] | [6]
active: [3] 11.2 µM

N=C(N)SCCc1cnc[nH]1
not listed: [3] | [8]
inactive: all other assays above

CN(C)S(=O)(=O)c1ccc2c(c1)/C(=C/c1cc3c([nH]1)CCCC3)C(=O)N2
inactive: [6]
active: [1] 3.55 µM | [2] 7.08 µM | [3] 3.55 µM | [4] 3.98 µM

COc1ccccc1N1CCN(CCCCNC(=O)c2ccc3ccccc3c2)CC1
active: [1] 10 µM | [2] 10 µM | [3] 2.51 µM | [4] 5.01 µM
inactive: [6] | [7]

COCc1nc2c([nH]1)c(=O)n(C)c(=O)n2CC(C)C
not listed: [3] | [7] | [8]
inactive: all other assays above

C=CCN1CCc2c(cc(O)c(O)c2Cl)C(c2ccccc2)C1 (configuration not stated)
inactive: [6]
active: [1] 12.6 µM | [2] 10 µM | [3] 3.55 µM | [4] 7.08 µM

O=c1ccn([C@@H]2O[C@H](COP(=O)(O)OP(=O)(O)O)[C@@H](O)[C@H]2O)c(=O)[nH]1
inactive: [1] | [2] | [3] | [4] | [6]

CCCCCCN(CCCCCC)C(=O)Cc1c(-c2ccc(F)cc2)[nH]c2ccccc12
inactive: [6]
active: [1] 12.6 µM | [2] 10 µM | [3] 3.55 µM | [4] 7.08 µM

O=C1C2C=CC=CC2=NC(=S)N1CCN1CCC(=C(c2ccc(F)cc2)c2ccc(F)cc2)CC1 (configuration not stated)
active: [3] 10 µM
inactive: [1] | [2] | [6]

Nc1nc2[nH]c(=O)cnc2c(=O)[nH]1
not listed: [5] | [8] | [9]
inactive: all other assays above

CCn1c(=O)[nH]c2cc(Cl)c(Cl)cc21
inactive: [1] | [2] | [3] | [4] | [6]

N#CC(C#N)=C(N)/C(C#N)=C/c1ccc(O)cc1
inactive: [1] | [2] | [3] | [5] | [6]

O=[N+]([O-])c1cccc2cn[nH]c12
inactive: [1] | [2] | [3] | [4] | [6]

N[C@@H](Cc1ccc(F)cc1)C(=O)O
active: [1] 17.8 µM | [3] 11.2 µM | [4] 12.6 µM
inactive: [2] | [6] | [7]

NC(=O)c1ccccc1
inactive: [1] | [2] | [3] | [4] | [6]

CCCCCCCCCC(=O)NC(CN1CCOCC1)[C@H](O)c1ccccc1 (some centres not stated)
active: [1] 12.6 µM | [2] 2.24 µM | [3] 1.58 µM | [4] 8.91 µM
inactive: [6]

CCSC(=N)N
not listed: [3] | [7] | [8]
inactive: all other assays above

O[Si](CCCN1CCCCC1)(c1ccc(F)cc1)C1CCCCC1 (configuration not stated)
inactive: [6]
active: [1] 0.0282 µM | [2] 0.141 µM | [3] 0.0631 µM | [4] 0.0708 µM

CNC(=O)c1cc2c(cn1)[nH]c1ccccc12
active: [3] 12.6 µM
inactive: [1] | [2] | [5] | [6] | [7]

Cn1ccnc1
not listed: [5] | [8] | [9]
inactive: all other assays above

CCCCCCC/C=C\CCCCCCCCC(=O)O
inactive: [1] | [2] | [3] | [4]
active: [7] 28.2 µM

Cc1nc(N=Nc2ccc(S(=O)(=O)O)cc2S(=O)(=O)O)c(COP(=O)(O)O)c(C=O)c1O
not listed: [5] | [8] | [9]
inactive: all other assays above

COc1ccccc1N1CCN(CCCCN2C(=O)c3ccccc3C2=O)CC1
active: [3] 3.55 µM
not listed: [4] | [8]
inactive: all other assays above

NC(N)=[N+]1CCc2ccccc2C1
not listed: [5] | [8] | [9]
inactive: all other assays above

CN1CCN(c2nc3cc(C(F)(F)F)ccc3n3cccc23)CC1
active: [1] 11.2 µM | [2] 8.91 µM | [3] 5.62 µM | [4] 11.2 µM
inactive: [6] | [7]

O=c1[nH]c2cc(Cl)ccc2c(O)c1-c1ccc(Oc2ccccc2)cc1
not listed: [3] | [7] | [8]
inactive: all other assays above

Nc1ncnc2c1c(-c1ccc(Oc3ccccc3)cc1)cn2C1CCCC1
active: [1] 12.6 µM | [2] 7.94 µM | [3] 3.55 µM | [4] 12.6 µM
inactive: [6]

CCCc1c(OCCCOc2ccc(OCC(=O)O)cc2)ccc(C(C)=O)c1O
inactive: [1] | [2] | [3] | [4] | [6]

CCCN(CCc1ccccc1)C1CCc2c(O)cccc2C1 (configuration not stated)
inactive: [6] | [7]
active: [1] 5.01 µM | [2] 2 µM | [3] 1 µM | [4] 2.51 µM

O=c1cc(O)cc(/C=C/c2ccc(O)c(O)c2)o1
inactive: [2] | [6]
active: [1] 11.2 µM | [3] 11.2 µM | [4] 11.2 µM

C[C@H](O)C(=O)C1=Nc2c(nc(N)[nH]c2=O)NC1
not listed: [3] | [7] | [8]
inactive: all other assays above

CC(C)(C)c1cc(/C=C(\C#N)C(N)=S)cc(C(C)(C)C)c1O
active: [1] 8.91 µM | [2] 8.91 µM | [3] 2.82 µM | [4] 6.31 µM
inactive: [6]

Nn1nnc2ccccc21
active: [1] 12.6 µM | [3] 17.8 µM
not listed: [4] | [8]
inactive: all other assays above

N#Cc1cc2nc(O)c(O)nc2cc1[N+](=O)[O-]
not listed: [3] | [7] | [8]
inactive: all other assays above

CC(=O)NNC(=O)N1Cc2ccccc2Oc2ccc(Cl)cc21
not listed: [5] | [8] | [9]
inactive: all other assays above

COC(=O)[C@H](NC(=O)c1cc(-c2ccccc2)nc2ccccc12)c1ccccc1
active: [3] 12.6 µM
inactive: [1] | [2] | [5] | [6]

C#CC(N)CCC(=O)O (configuration not stated)
not listed: [3] | [8]
inactive: all other assays above

NCCCNCCCCNCCCN
not listed: [3] | [8] | [9]
inactive: all other assays above

Cc1cccc(C(=O)NCN2CCN(c3ccccc3C#N)CC2)c1
inactive: [1] | [2] | [4] | [5] | [6]

CCCCCCCCCCC/C=C\C(C)(C)/C=C\CCCC(=O)O
inactive: [1] | [2] | [4] | [9]
active: [7] 25.1 µM

CNCCNS(=O)(=O)c1cccc2cnccc12
inactive: [1] | [2] | [4] | [6] | [7]

COc1cc(CNC(=O)CCCCCCC(C)C)ccc1O
inactive: [1] | [2] | [4] | [6]

O=c1onc2n1-c1cc(Br)ccc1OC2
inactive: [1] | [2] | [4] | [5] | [6]

Cc1cc2c(cc1Cl)N(C(=O)Nc1ccnc3ccccc13)CC2
inactive: [1] | [2] | [4] | [6]
